Data taken from PubChem BioAssay AID1508642 (National Center for Advancing Translational Sciences (NCATS), 2021).
The campaign covered roughly 43,000 compounds. About 200 (0.47%) were called active. About 12% were inconclusive and are not listed. The sample as a whole holds a higher share of actives than the screen did. Unmarked numbers belong to inactive results. The call rests on the fitted dose curve; in most records, active means well fitted cell-killing curve with a large enough effect; inconclusive means small, poorly fitted or top-dose-only effect, or effect the other way; inactive means flat fitted curve, though single readings scatter.
On the % scale 0 is the no-effect control and ±100 the full control effect; potency means the concentration at half of the fitted maximal effect.

Experiment: Cell viability qHTS assay in S16 Pmp22-F2sN cells; further: nearly all actives have a fitted effect of over 65% in size
Conditions: S16 Pmp22-F2sN Schwann cells (luciferase reporters placed in the Pmp22 gene) viability, CellTiter-Glo, 24 h; series mostly up to 57.5 µM; activity change, negative = cytotoxicity: at the top concentration
Excerpt: Assay Provider: Jim Inglese Ph.D. National Center for Advancing Translational Science, National Institutes of Health, Rockville, MD CMT is a heterogeneous group of neurological disorders that affect approximately 1 in 2,500 people. In particular, the most common form of CMT, CMT1A is genetically linked to the duplication of the PMP22 gene which leads to Schwann cell overexpression, thus manifesting itself as a typical case of dose-sensitive diseases. To identify small molecule compounds that can mediate the expression of PMP22 we developed a phenotypic assay screening strategy by utilizing genome editing techniques to construct Schwann cell lines containing novel reporter technology to monitor the transcriptional or translational regulation of PMP22. For high sensitivity we use a bioluminescent reporter system embedded in the 3' UTR of the PMP22 gene (S16(c9) Pmp22-F2sN) to identify compounds that inhibit gene expression. […] We can further discriminate the effect of all transcriptionally active molecules on PMP22 translation or stability with an assay that incorporates a short NLuc peptide (HiBiT) at the C-terminus of expressed PMP22 (S16(f8) PMP22-HiBiT) allowing alpha complementation and luminescence detection of membrane-associated PMP22 protein. These assays were screened against the NCATS Sytravon Library Collection. Miniaturization of these assays to 1536-well plate format for quantitative high throughput screening (qHTS) yielded rich data sets immediately from the qHTS assay (S16(c9) Pmp22-F2sN), when compared with data from a cell viability assay (Cell TiterGlo) to identify compounds that decreased the output signals through cellular toxicity to streamline the selection process of actives for subsequent characterization using the HiBiT assay (S16(f8) PMP22-HiBiT).
Cell viability assay in S16 Pmp22-F2sN cells PROTOCOL TABLE (format as described by Inglese J, Shamu CE and Guy RK. 2007) SEQUENCE No. (e.g., 1, 2, 3, etc.); […] (e.g., Cells, Incubation, Reagent, etc.); VALUE and DESCRIPTION. 1. Cells. Add 500-1,000 cells in 4 uL in growth media (DMEM High Glucose, No Phenol Red media + 10% heat-inactivated FBS + 1% Pen/Strep supplemented media) per well into Greiner 1536-well white/solid bottom high base, TC-treated plates. 2. Compounds. Library compounds and controls added at 23nL per well, transferred by Pin Tool. 3. Incubation. Incubate plates at 37C, 5% CO2, 95% RH for 24 h. 4. Reagent. Add 3uL CellTiter-Glo per well of Greiner 1536-well plates. 5. Incubation. Incubate plates at room temperature for 15 min., protect from light. 6. Detector. FLuc luminescence measured using CCD-based camera (Viewlux). NOTES (numbers refer to Sequence numbers above; values are from representative experiments) 6. Luminescence Read: Clear filter; Exposure = 1 sec, Gain = High, Speed = Slow, Binning = 2X REFERENCES: 1. Inglese J, Shamu CE and Guy RK, Reporting data from high throughput screening of small molecule libraries, Nature Chemical Biology, 2007, 3(8): 438-441. doi.org/10.1038/nchembio0807-438 2. Yasgar A, Shinn P, Jadhav A, Auld DS, Michael S, Zheng W, Austin CP, Inglese J and Simeonov A, Compound Management for Quantitative High-Throughput Screening. J. Assoc. Lab. Auto., 2008, 13: 79-89. doi: 10.1016/j.jala.2007.12.004
With `CCCCN(C)c1nnc(NC(=O)Nc2ccc(Br)c(C)c2)s1` the “activity change, negative = cytotoxicity” value was 7.82%.
In the case of `O=C(NCCc1ccc(Cl)cc1)c1ccc2c(c1)N(Cc1ccc(F)cc1)C(=O)CS2`, the “activity change, negative = cytotoxicity” value is reported as -25.4%.
For `Cc1ccc(O)c(NC(=O)CCS(=O)(=O)c2nc(-c3ccc4c(c3)OCO4)cc(C(F)(F)F)n2)c1`, the “activity change, negative = cytotoxicity” value was 0.975%.
In the case of `Cc1ccc2nc(CN3CCN(S(=O)(=O)c4ccc(C)c(C)c4)CC3)oc2c1`, the “activity change, negative = cytotoxicity” value is reported as 10.1%.
With `Cc1ccccc1NC(=O)Cn1c(=O)n(CC2CCC(C(=O)NCCc3ccccc3)CC2)c(=O)c2ccccc21` (stereo unspecified) the “activity change, negative = cytotoxicity” value was 16.1%.
For `CCN1CCC(N(Cc2ccc(F)cc2)C(=O)Nc2cc(C)ccc2C)CC1`, the “activity change, negative = cytotoxicity” value was -12.8%.
In the case of `Cc1ccc(NC(=O)c2oc3ccccc3c2NC(=O)Cc2cccs2)cc1`, the “activity change, negative = cytotoxicity” value is reported as 10.9%.
With `CC(=O)c1ccc(NC(=O)CCc2nc(-c3ccc(C)cc3)no2)cc1` the “activity change, negative = cytotoxicity” value was -13.9%.
With `COc1ccc(-c2onc(C)c2C)cc1S(=O)(=O)NCc1cccs1` the “activity change, negative = cytotoxicity” value was -12.4%.
In the case of `CCOC(=O)C1CCN(c2csc3ccc(C)cc3c2=O)CC1`, the “activity change, negative = cytotoxicity” value is reported as 3.59%.
With `Cc1c(-c2cccc(NC(=O)C(C)(C)C)c2)nc2ncccn12` the “activity change, negative = cytotoxicity” value was 9.29%.
In the case of `CCCCS(=O)(=O)c1oc(-c2cccs2)nc1S(=O)(=O)c1ccccc1`, the Potency is reported as 2.51 µM (active).
For `Cc1cccc(-n2ncc(C(=O)N3CCC(C)CC3)c2C2CCN(C(=O)OC(C)(C)C)CC2)c1`, the “activity change, negative = cytotoxicity” value was -0.159%.
In the case of `CC(C)(C)c1ccc(S(=O)(=O)N2CCN(C(=O)c3cc(-c4ccc(Br)cc4)n[nH]3)CC2)cc1`, the “activity change, negative = cytotoxicity” value is reported as 2.31%.
In the case of `COc1ccc(-c2nc(Cn3c(=O)cc(C)c4c(C)nn(-c5ccccc5)c43)c(C)o2)c(OC)c1`, the “activity change, negative = cytotoxicity” value is reported as 9.69%.
For `O=C(CC1C(=O)N(c2ccccc2)C(=O)N1CCc1cccs1)Nc1ccc(F)cc1` (stereo unspecified), the “activity change, negative = cytotoxicity” value was -17.5%.
With `CCOC(=O)C1CCN(S(=O)(=O)c2ccc3c(c2)N(C)C(=O)CC(=O)N3C)CC1` the “activity change, negative = cytotoxicity” value was 9.53%.
For `CCOc1ccc(CNC(=O)c2cc(-c3ccc(Cl)s3)nc3ccccc23)cc1`, the “activity change, negative = cytotoxicity” value was 8.53%.
In the case of `CCOC(=O)c1ccc(NC(=O)Cn2cc(S(=O)(=O)Cc3ccccc3F)c3ccccc32)cc1`, the “activity change, negative = cytotoxicity” value is reported as 12.9%.
In the case of `Cc1cccc(NC(=O)CSc2nc3c([nH]c4ccccc43)c(=O)n2-c2cc(C)cc(C)c2)c1`, the “activity change, negative = cytotoxicity” value is reported as 7.62%.
With `Cc1ccc2c(=O)c(C(=O)c3cccc(Cl)c3)cn(CC(=O)NCc3ccccc3)c2n1` the Potency was 10 µM (active).
In the case of `COc1ccc(C2c3c(oc4ccccc4c3=O)C(=O)N2Cc2ccc3c(c2)OCO3)cc1` (stereo unspecified), the “activity change, negative = cytotoxicity” value is reported as -4.77%.
With `CCOC(=O)c1c(NC(=O)/C=C/c2ccc(OC)cc2)sc2c1CCC(C)C2` (stereo unspecified) the “activity change, negative = cytotoxicity” value was 2.92%.
In the case of `O=C(CCn1c(=O)c2ccccc2n(Cc2ccc(Cl)cc2)c1=O)NCc1ccc2c(c1)OCO2`, the “activity change, negative = cytotoxicity” value is reported as 16.4%.
In the case of `Cc1cccc(-n2ncc(C(=O)N3CCc4ccccc4C3)c2C2CCN(C(=O)OC(C)(C)C)CC2)c1`, the “activity change, negative = cytotoxicity” value is reported as -9.84%.
In the case of `CC(C)Cn1c(-c2ccc(S(=O)(=O)N3CCOCC3)cc2)csc1=Nc1cc(Cl)ccc1Cl`, the “activity change, negative = cytotoxicity” value is reported as 1.99%.
For `COc1ccc(S(=O)(=O)n2nc(C)c(S(=O)(=O)N3CCCCCC3)c2C)cc1`, the “activity change, negative = cytotoxicity” value was -8.85%.
In the case of `CC1=C(C(=O)Nc2ccccc2)C(c2ccc(C)cc2)n2nc(SCc3ccccc3C)nc2N1` (stereo unspecified), the “activity change, negative = cytotoxicity” value is reported as 3.66%.
With `COc1ccc(-c2nc(SCC(=O)N3CCCCC3C)n[nH]2)cc1` (stereo unspecified) the “activity change, negative = cytotoxicity” value was 0.441%.
For `Cc1cc(C)c(NC(=O)c2cc3sc(Cl)cc3n2C)c(C)c1`, the “activity change, negative = cytotoxicity” value was -0.729%.
For `Cc1ccc(N(CC(=O)NCc2ccc(Cl)cc2)S(=O)(=O)N(C)C)cc1`, the “activity change, negative = cytotoxicity” value was 13.9%.
For `Cc1c(CNC2CCCCC2)c(C(=O)O)c(C)n1Cc1cccc(Cl)c1`, the “activity change, negative = cytotoxicity” value was 22.4%.
In the case of `Cc1ccc(CSc2oc(-c3cccs3)nc2S(=O)(=O)c2ccc(C)cc2)cc1`, the “activity change, negative = cytotoxicity” value is reported as 17.9%.
In the case of `O=C(NCC12CC3CC(CC(C3)C1)C2)c1cc2nc(-c3ccccc3)cc(C(F)(F)F)n2n1`, the “activity change, negative = cytotoxicity” value is reported as 14.3%.
For `COc1cn(CC(=O)Nc2cccc(C)c2C)c(CN2CCCCC2)cc1=O`, the “activity change, negative = cytotoxicity” value was -2.31%.
For `COc1ccc(NC(=O)Cn2c(=O)cc(C)c3c(C)nn(-c4cccc(Cl)c4C)c32)cc1OC`, the “activity change, negative = cytotoxicity” value was -0.142%.
With `COc1ccccc1NC(=O)c1sc2nc(C)c(C(=O)Nc3ccc(Cl)cc3)c(-c3ccc(Br)cc3)c2c1N` the Potency was 14.1 µM (active).
For `COc1ccc(N2CCN(c3nc(-c4ccccc4F)nc4ccccc34)CC2)cc1`, the “activity change, negative = cytotoxicity” value was -1.56%.
In the case of `CC(C)S(=O)(=O)c1oc(-c2ccc(F)cc2)nc1S(=O)(=O)c1ccc(F)cc1`, the Potency is reported as 3.16 µM (active).
With `Cc1cccc2c1-c1sc(C(=O)Nc3ccc(F)cc3F)cc1CO2` the “activity change, negative = cytotoxicity” value was 4.55%.
For `CCOc1ccccc1CNCc1c(C(=O)O)c(C)n(Cc2ccc(C)cc2)c1C`, the “activity change, negative = cytotoxicity” value was -0.973%.
For `COC(=O)c1ccccc1NC(=O)Cn1c(=O)n(-c2cccc(C(F)(F)F)c2)c(=O)c2c(C)c(C)sc21`, the “activity change, negative = cytotoxicity” value was 0.489%.
With `Cc1ccc2[nH]c3c(=O)n(CC(=O)NC(C)C)ncc3c2c1` the “activity change, negative = cytotoxicity” value was 17.3%.
In the case of `CN(C(=O)CSc1nnc(NC(=O)Nc2ccccc2)s1)c1ccccc1`, the “activity change, negative = cytotoxicity” value is reported as -10%.
With `Cc1c(Cl)cccc1NC(=O)C(=O)NCCc1csc2nc(-c3ccccc3F)nn12` the “activity change, negative = cytotoxicity” value was -22.5%.
In the case of `Cc1ccc(-c2nc(Cn3c(=O)cc(-c4ccccc4)c4c(C)nn(C)c43)c(C)o2)cc1`, the “activity change, negative = cytotoxicity” value is reported as 0.847%.
